In assay [1] the target is guinea pig Serotonin, 5-Hydroxytryptamine Receptor 4 (5HT4), HTR4 (gene 100135548) (UniProt O70528). The experiment in a line: NVS_GPCR_g5HT4: NovaScreen (NVS) G Protein-Coupled Receptor Assay for guinea pig Serotonin, 5-Hydroxytryptamine Receptor 4 (5HT4) (AID 2283294). The gist of the method: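 Compounds first screened in duplicate at 25 uM, actives followed up in concentration series. Binding measured as displacement of specific radioligand from guinea pig striatal membranes, 1 h, filter-based scintillation read-out versus DMSO baseline.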

Assay [2] deals with 5-hydroxytryptamine receptor 2C (pig). Nature of the assay: NVS_GPCR_p5HT2C: NovaScreen (NVS) G Protein-Coupled Receptor Assay for pig Serotonin, 5-Hydroxytryptamine Receptor 2C (5HT2C) (AID 2283288). The essentials: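 Radioligand displacement on membranes from pig choroid plexus, detected by filter scintillation counting after 1 h. Tested first at a single 25 uM in duplicate, then in concentration-response for actives; DMSO served as baseline.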

For assay [3], the target named is rat Adrenergic, Alpha 1, Non-selective Receptor (Adra1), Adra1a (gene 29412) (UniProt P43140). Nature of the assay: NVS_GPCR_rAdra1_NonSelective: NovaScreen (NVS) G Protein-Coupled Receptor Assay for rat Adrenergic, Alpha 1, Non-selective Receptor (Adra1) (AID 2283289). The gist of the method:
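Chemicals first screened in duplicate at 25 uM, then actives tested in concentration series up to 50 uM. Binding measured as displacement of radioligand from rat forebrain membrane receptors, 1 h, filtration with scintillation readout; DMSO baseline.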

The target of assay [4] is mouse Cholecystokinin, CCK1 Receptor (CCKA), Cckar (gene 12425) (UniProt O08786). Nature of the assay: NVS_GPCR_mCCKAPeripheral: NovaScreen (NVS) G Protein-Coupled Receptor Assay for mouse Cholecystokinin, CCK1 Receptor (CCKA) (AID 2283285). The gist of the method: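 Chemicals were first screened in duplicate at 25 uM, with those meeting threshold (e.g., 30% inhibition) retested in singleton concentration series to 50 uM maximum. Binding of radioligand to mouse pancreatic membranes was read after 2 h by filtration and scintillation counting.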

For assay [5], the system named is rabbit Platelet Activating Factor Receptor (PAF), gene 100354046. Nature of the assay: NVS_GPCR_rabPAF: NovaScreen (NVS) G Protein-Coupled Receptor Assay for rabbit Platelet Activating Factor Receptor (PAF) (AID 2283287). The essentials: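 Rabbit platelet membrane preparation; radioligand displacement read by filter-based scintillation counting 1 h after dosing, loss of signal versus DMSO. Primary screen in duplicate at 25 uM, actives followed up in concentration series.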

The target of assay [6] is rat Serotonin, 5-Hydroxytryptamine Receptor 1 (5HT1), Non-Selective Binding, Htr1a (gene 24473) (UniProt P19327). Nature of the assay: NVS_GPCR_r5HT1_NonSelective: NovaScreen (NVS) G Protein-Coupled Receptor Assay for rat Serotonin, 5-Hydroxytryptamine Receptor 1 (5HT1), Non-Selective Binding (AID 2283286). The gist of the method:
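Binding of a radioligand to rat cortex membranes is read by filtration and scintillation counting after 1 h. Compounds were screened at 25 uM in duplicate. Actives were then titrated to a top of 50 uM. DMSO is the baseline.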

Assay [7] concerns the target human Vasopressin 1A Receptor (V1A), AVPR1A (gene 552) (UniProt P37288). The experiment in a line: NVS_GPCR_hV1A: NovaScreen (NVS) G Protein-Coupled Receptor Assay for human Vasopressin 1A Receptor (V1A) (AID 2283284). How it is done: NVS_GPCR_hV1A is a biochemical, single-readout assay that uses extracted gene-proteins from Human platelets in a cell-free assay. Measurements were taken 1.5 hours after chemical dosing in a 96-well plate.NVS_GPCR_hV1A is one of one assay component(s) measured or calculated from the NVS_GPCR_hV1A assay. It is designed to make measurements of radioligand binding, a form of binding reporter, as detected with scintillation counting signals by Filter-based radiodetection technology.Data from the assay component NVS_GPCR_hV1A was analyzed into 1 assay endpoint. This assay endpoint, NVS_GPCR_hV1A, was analyzed in the positive analysis fitting direction relative to DMSO as the negative control and baseline of activity. Using a type of binding reporter, loss-of-signal activity can be used to understand changes in the binding as they relate to the gene AVPR1A. Furthermore, this assay endpoint can be referred to as a primary readout, because the performed assay has only produced 1 assay endpoint. To generalize the intended target to other relatable targets, this assay endpoint is annotated to the gpcr intended target family, where the subfamily is rhodopsin-like receptor.
Binding assays used specific radioligands (tritiated, iodinated) with non-radioactive competitive displacement ligands in agonist or antagonist protocols (as indicated) and various reference compounds and inhibitors to titrate specific binding to receptors and transporters. Most enzyme assays (CYPs, kinases, phosphatases, proteases, HDACs) used recombinant protein and specific substrates (fluorescence mostly, some colorimetric and radioactive) and inhibitors, followed by a biochemical separation of substrate and product. All assays for the biochemical HTS were initially run in duplicate at a single concentration (10 uM for CYP450 assays and 25 uM for all others). Assay-chemical combinations meeting a pre-defined threshold (e.g., 30% inhibition and other criteria defined below) were then run in singleton concentration-response format with maximum concentration of 20 uM for CYPs and 50 uM for all others. […]

Assay [8] deals with guinea pig Bradykinin Receptor B2 (BK2), BDKRB2 (gene 100135486) (UniProt O70526). Nature of the assay: NVS_GPCR_gBK2: NovaScreen (NVS) G Protein-Coupled Receptor Assay for guinea pig Bradykinin Receptor B2 (BK2) (AID 2283292). The essentials: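 Guinea pig ileum membrane preparation incubated 1 h with radioligand and test chemical; bound counts measured after filtration. Primary duplicate screening at 25 uM, then singleton concentration series with a 50 uM top dose; DMSO as baseline.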

Assay [9] concerns the target mouse Cholecystokinin, CCK2 Receptor (CCKB), Cckbr (gene 12426) (UniProt P56481). Nature of the assay: NVS_GPCR_mCKKBCentral: NovaScreen (NVS) G Protein-Coupled Receptor Assay for mouse Cholecystokinin, CCK2 Receptor (CCKB) (AID 2283293). The gist of the method:
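Mouse forebrain membrane preparation incubated 2 h with chemical and radioligand; bound radioactivity counted after filtration. Single-concentration duplicate screen at 25 uM, then concentration series to 50 uM max for hits, DMSO as baseline.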

The test system of assay [10] is guinea pig Atrionatriuretic Peptide Receptor A (ANPA), gene 100135578. Nature of the assay: NVS_GPCR_gANPA: NovaScreen (NVS) G Protein-Coupled Receptor Assay for guinea pig Atrionatriuretic Peptide Receptor A (ANPA) (AID 2283291). As for the experimental part: NVS_GPCR_gANPA is a biochemical, single-readout assay that uses extracted gene-proteins from Guinea pig cerebellar membranes in a tissue-based cell-free assay. Measurements were taken 1 hour after chemical dosing in a 96-well plate.NVS_GPCR_gANPA is one of one assay component(s) measured or calculated from the NVS_GPCR_gANPA assay. It is designed to make measurements of radioligand binding, a form of binding reporter, as detected with scintillation counting signals by Filter-based radiodetection technology.Data from the assay component NVS_GPCR_gANPA was analyzed into 1 assay endpoint. This assay endpoint, NVS_GPCR_gANPA, was analyzed in the positive analysis fitting direction relative to DMSO as the negative control and baseline of activity. Using a type of binding reporter, loss-of-signal activity can be used to understand changes in the binding as they relate to the gene Nppa. Furthermore, this assay endpoint can be referred to as a primary readout, because the performed assay has only produced 1 assay endpoint. To generalize the intended target to other relatable targets, this assay endpoint is annotated to the lyase intended target family, where the subfamily is guanylyl cyclase. […]

Among the data in PubChem BioAssay (EPA / NIEHS) are AC50 and outcome values, retold here.

Records with an inconclusive call do not appear. Activity calls are given as the source filed them. How the source made its calls: active means hit-call score of the fitted dose curve at least 0.9, where 1 is the maximum; inconclusive means response in the unintended direction; inactive means score below 0.9.

Broadly, the AC50 is the concentration at which the activity in the assay is half-maximal.

Sequence of rat Adrenergic, Alpha 1, Non-selective Receptor (Adra1), Adra1a (gene 29412) (P43140 whole entry, looked up): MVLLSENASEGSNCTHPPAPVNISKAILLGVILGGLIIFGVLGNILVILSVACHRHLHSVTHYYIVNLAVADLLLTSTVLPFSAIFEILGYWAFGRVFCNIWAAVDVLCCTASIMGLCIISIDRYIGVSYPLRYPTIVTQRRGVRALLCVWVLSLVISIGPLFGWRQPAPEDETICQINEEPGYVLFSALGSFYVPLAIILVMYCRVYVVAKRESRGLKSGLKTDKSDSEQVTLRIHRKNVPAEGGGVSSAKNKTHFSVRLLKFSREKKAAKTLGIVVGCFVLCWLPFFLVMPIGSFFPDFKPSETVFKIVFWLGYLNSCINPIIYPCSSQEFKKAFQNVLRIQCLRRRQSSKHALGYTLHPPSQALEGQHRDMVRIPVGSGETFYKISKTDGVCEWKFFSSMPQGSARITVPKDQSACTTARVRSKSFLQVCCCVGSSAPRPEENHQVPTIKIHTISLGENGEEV
Sequence of guinea pig Serotonin, 5-Hydroxytryptamine Receptor 4 (5HT4), HTR4 (gene 100135548) (O70528 whole entry, looked up): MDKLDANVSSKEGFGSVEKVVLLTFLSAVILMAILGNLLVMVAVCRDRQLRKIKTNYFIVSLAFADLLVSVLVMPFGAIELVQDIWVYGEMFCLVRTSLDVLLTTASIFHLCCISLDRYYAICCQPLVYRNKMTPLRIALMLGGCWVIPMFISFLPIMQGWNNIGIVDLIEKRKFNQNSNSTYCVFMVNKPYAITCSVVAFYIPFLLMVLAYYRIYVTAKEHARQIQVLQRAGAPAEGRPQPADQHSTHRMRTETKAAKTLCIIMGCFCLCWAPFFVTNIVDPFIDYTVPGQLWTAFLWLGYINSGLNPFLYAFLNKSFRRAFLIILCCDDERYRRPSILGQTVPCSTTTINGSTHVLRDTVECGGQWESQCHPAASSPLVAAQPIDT
Sequence of human Vasopressin 1A Receptor (V1A), AVPR1A (gene 552) (P37288 whole entry, looked up): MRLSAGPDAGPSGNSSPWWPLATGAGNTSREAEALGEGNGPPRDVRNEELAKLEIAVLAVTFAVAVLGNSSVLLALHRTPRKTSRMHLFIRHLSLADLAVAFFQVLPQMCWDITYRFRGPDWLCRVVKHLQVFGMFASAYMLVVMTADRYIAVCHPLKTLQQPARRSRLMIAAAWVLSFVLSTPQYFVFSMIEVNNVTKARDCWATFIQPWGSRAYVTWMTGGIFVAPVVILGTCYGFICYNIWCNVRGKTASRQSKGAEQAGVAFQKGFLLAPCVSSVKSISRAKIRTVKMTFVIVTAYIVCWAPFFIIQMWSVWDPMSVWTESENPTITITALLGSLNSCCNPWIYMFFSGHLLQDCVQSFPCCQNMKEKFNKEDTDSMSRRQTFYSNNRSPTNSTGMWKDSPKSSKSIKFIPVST
Sequence of rat Serotonin, 5-Hydroxytryptamine Receptor 1 (5HT1), Non-Selective Binding, Htr1a (gene 24473) (P19327 whole entry, looked up): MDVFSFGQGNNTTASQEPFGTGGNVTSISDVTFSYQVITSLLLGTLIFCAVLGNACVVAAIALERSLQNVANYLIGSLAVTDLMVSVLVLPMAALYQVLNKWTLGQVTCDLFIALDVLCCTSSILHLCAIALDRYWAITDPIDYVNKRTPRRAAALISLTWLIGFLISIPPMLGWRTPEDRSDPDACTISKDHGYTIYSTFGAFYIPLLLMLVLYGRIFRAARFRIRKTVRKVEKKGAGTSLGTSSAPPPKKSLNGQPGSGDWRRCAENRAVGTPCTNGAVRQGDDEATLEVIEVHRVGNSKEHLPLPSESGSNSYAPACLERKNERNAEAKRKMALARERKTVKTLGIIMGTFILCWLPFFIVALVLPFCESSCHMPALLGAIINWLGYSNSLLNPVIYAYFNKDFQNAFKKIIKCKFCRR
Sequence of guinea pig Bradykinin Receptor B2 (BK2), BDKRB2 (gene 100135486) (O70526 whole entry, looked up): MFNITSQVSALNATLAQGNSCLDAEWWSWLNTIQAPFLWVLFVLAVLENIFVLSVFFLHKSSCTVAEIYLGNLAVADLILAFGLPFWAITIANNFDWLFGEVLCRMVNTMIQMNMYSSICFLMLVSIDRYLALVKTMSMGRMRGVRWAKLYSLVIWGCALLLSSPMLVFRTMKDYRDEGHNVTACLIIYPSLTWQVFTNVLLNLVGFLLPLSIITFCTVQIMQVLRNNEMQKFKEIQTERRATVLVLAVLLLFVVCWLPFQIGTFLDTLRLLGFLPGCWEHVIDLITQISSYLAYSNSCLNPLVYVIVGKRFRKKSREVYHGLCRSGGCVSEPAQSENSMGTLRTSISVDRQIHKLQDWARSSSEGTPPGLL
Sequence of mouse Cholecystokinin, CCK1 Receptor (CCKA), Cckar (gene 12425) (O08786 whole entry, looked up): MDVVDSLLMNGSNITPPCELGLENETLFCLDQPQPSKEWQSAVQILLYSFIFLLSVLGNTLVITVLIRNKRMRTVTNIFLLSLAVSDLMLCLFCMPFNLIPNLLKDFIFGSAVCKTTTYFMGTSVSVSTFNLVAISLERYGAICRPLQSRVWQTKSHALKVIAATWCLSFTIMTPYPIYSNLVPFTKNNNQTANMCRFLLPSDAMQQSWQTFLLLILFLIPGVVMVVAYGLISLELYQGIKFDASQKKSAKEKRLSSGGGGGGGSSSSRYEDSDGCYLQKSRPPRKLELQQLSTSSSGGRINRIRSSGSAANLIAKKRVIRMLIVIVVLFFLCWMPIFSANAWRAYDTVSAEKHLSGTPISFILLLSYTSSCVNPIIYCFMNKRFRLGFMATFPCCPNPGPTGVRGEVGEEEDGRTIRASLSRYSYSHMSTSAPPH
Sequence of mouse Cholecystokinin, CCK2 Receptor (CCKB), Cckbr (gene 12426) (P56481 whole entry, looked up): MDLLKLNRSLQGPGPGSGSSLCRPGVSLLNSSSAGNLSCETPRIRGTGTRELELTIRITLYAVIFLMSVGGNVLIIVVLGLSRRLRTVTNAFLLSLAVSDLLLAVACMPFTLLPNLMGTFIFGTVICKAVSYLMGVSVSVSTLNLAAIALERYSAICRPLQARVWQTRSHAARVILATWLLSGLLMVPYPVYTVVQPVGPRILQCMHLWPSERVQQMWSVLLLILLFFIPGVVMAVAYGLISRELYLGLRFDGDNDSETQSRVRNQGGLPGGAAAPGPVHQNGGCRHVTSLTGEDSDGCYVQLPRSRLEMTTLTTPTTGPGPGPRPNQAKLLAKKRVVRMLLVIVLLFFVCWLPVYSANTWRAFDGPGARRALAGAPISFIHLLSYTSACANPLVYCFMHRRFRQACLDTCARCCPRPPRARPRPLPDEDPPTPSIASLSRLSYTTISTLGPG

As to `CCCCCCCCn1sccc1=O`, in assay [1], the AC50 was 20.2 µM (active).
Take `CC(C)(O)c1cnn2c(-c3ccc(F)c(-c4c(F)cccc4C#N)c3)cnc2n1`: in assay [2], the result was inactive.
For `Cc1cccc(N)c1N`, in assay [2], the concentration at half-maximal activity (AC50) was 16.8 µM (active).
`C=CCc1ccc2c(c1)OCO2`: the call in [3] was inactive.
For `COC(=O)Nc1nc2ccccc2[nH]1`, the call in assay [2] was inactive.
Take `CC(C)(C)C(O)(CCc1ccc(Cl)cc1)Cn1cncn1` (stereo not given): the molecule was classed as inactive in assay [4]. Further, the AC50 in assay [5] was 16.7 µM (active).
As to `O=[N+]([O-])c1ccc(Oc2ccc(Cl)cc2Cl)cc1`, the molecule was classed as inactive in assay [4].
Regarding `CN(C)[C@@H]1C(=O)C(C(N)=O)=C(O)[C@@]2(O)C(=O)C3=C(O)c4c(O)cccc4[C@@](C)(O)[C@H]3C[C@@H]12`, in assay [4], the AC50 is 25 µM (active).
`Cc1ccc(N)c(N)c1`: the result in assay [1] was inactive.
Same read-out and setting: the same measure for `CC(C)COC(=O)c1ccccc1C(=O)OCC(C)C`: “inactive”.
As for `Cc1cc(N=Nc2ccccc2C)ccc1N`, in assay [4], the outcome was inactive.
Turning to `COP(=S)(OC)SCN1C(=O)c2ccccc2C1=O`, in assay [6], the outcome was inactive. The half-maximal activity concentration (AC50) in assay [5] was 14.9 µM (active).
For the molecule `O=C(Oc1ccc(Br)cc1)N1CCN2CCC1CC2`, the result in [3] was inactive. In addition, the AC50 in assay [1] was 14.8 µM (active).
Take `CCC[CH2][Sn]([Cl])([CH2]CCC)[CH2]CCC`: the AC50 in assay [7] is 7.85 µM (active); in assay [4] it was 0.228 µM (active); in assay [6] it was 17.2 µM (active); in assay [5], 5.79 µM (active); in assay [3], 8.26 µM (active); in [8], 10.6 µM (active). The AC50 was 2.25 µM (active) in assay [9] and 3 µM (active) in assay [1].
As for `CCCSC(=O)N(CCC)CCC`, in [8], the outcome was inactive.
On to `CC(C)N(Cc1ccccc1)C(=O)C(C)(C)C`, for which, in assay [5], the AC50 was 13.1 µM (active).
Turning to `Oc1ccccc1Cl`, the molecule was called inactive in [5].
Take `CCOC(=O)[C@]1(c2ccccc2)Oc2ccccc2[C@@H]1N`: the AC50 is 1.08 µM (active) in assay [6]; 7.6 µM (active) in assay [5]; 1.29 µM (active) in [2]; 0.184 µM (active) in assay [3]; 4.94 µM (active) in assay [1].
With `CCCCCOC(=O)c1ccccc1C(=O)OCCCCC`, the outcome in assay [4], in assay [9] and in [1] was inactive.
`O=C(N[C@H](c1ccccc1)[C@@H]1CN2CCC1CC2)c1c(Cl)ccc(C(F)(F)F)c1Cl`: the molecule was called inactive in [6]. Also, the AC50 in assay [3] is 23.6 µM (active).
Take `Cc1ccc(N=C=O)cc1N=C=O`: in assay [6], the call was inactive.
For the molecule `O=[N+]([O-])C(Br)(CO)CO`, the molecule was called inactive in [7]. The AC50 in [6] was 32.8 µM (active).
Regarding `CC(O)CCO` (stereo not given), the molecule was classed as inactive in [7].
Take `Clc1ccc(C(c2ccc(Cl)cc2)C(Cl)Cl)cc1`: in [2], the molecule was called inactive.
As for `[Cl-].[Cl-].[Hg+2]`, the AC50 in assay [4] was 18 µM (active); in [5], 36.7 µM (active); in assay [3] it was 2.86 µM (active); in assay [8], 25 µM (active); in [9] it was 38.6 µM (active); in assay [1], 7.68 µM (active).
Turning to `CCNS(=O)(=O)C(F)(F)C(F)(F)C(F)(F)C(F)(F)C(F)(F)C(F)(F)C(F)(F)C(F)(F)F`, the result in [10] was inactive.
The same measure, in the same setting: to `COc1cc(C=O)cc2c1[C@H](COC(N)=O)[C@]1(OC(C)=O)ON2C[C@H]2[C@@H]1N2C(C)=O` belongs “inactive”.
